Reference: the supplement of paper PMC12494721
Structures can show the parent of a compound that is named as a salt.

What was measured:
Conditions in all cases: incubation time: 27 h, anaerobic, 37 °C;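 for the amine columns active = adjusted P below 0.05 in both replicates with a change the same way and a mean fold change under 0.8 or over 1.25; inactive = the rest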
[1] = test system: Clostridium sporogenes DSM 1664; experiment: growth (OD595) fold change vs plate DMSO controls (fold change (ratio)); higher = more growth
Method in brief: (§1)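 Shaken 96-well cultures in mGAM, grown anaerobically for 27 h at 37 °C, were read at 595 nm. OD came from blank-subtracted readings, corrected for background with 20 µM compound solutions in water and scaled by a calibration factor of 5. Growth is the fold change versus the plate's median DMSO control. Values average 2 biological replicates, and any fold change above 1.5 is NA.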

Escherichia coli IAI1 [2] = experiment: as above
Method in brief: as §1

[3] = test system: Klebsiella aerogenes DSM 30053; experiment: as above
Method in brief: as §1

[4] = test system: Ruminococcus gnavus DSM 108212; experiment: as above
Method in brief: as §1

[5] = test system: Klebsiella aerogenes DSM 30053; experiment: fold change of Histamine concentration vs plate DMSO controls (fold change (ratio)); higher = more amine produced, active = hit call of the paper (significant change in both replicates, either direction)
Method in brief: (§2)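 Each value is the fold change relative to DMSO-only wells on the same plate. Four gut bacterial strains were grown anaerobically in mGAM at 37 °C for 27 h in 80 µL wells, starting at OD 0.1 before a 1:1 dilution, with compounds at 20 µM final (sweeteners 50 µM). Whole cultures were extracted with cold acetonitrile/methanol containing 0.1% formic acid, centrifuged, and amines were quantified by LC–triple-quadrupole MS (dynamic MRM) against external calibration curves with within-batch drift correction. Values are means of 2 biological replicates.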

[6] = test system: Clostridium sporogenes DSM 1664; experiment: fold change of Tryptamine concentration vs plate DMSO controls (fold change (ratio)); higher = more amine produced, active = hit call of the paper (significant change in both replicates, either direction)
Method in brief: as §2

[7] = test system: Ruminococcus gnavus DSM 108212; experiment: as above
Method in brief: as §2

Escherichia coli IAI1 [8] = experiment: fold change of Putrescine concentration vs plate DMSO controls (fold change (ratio)); higher = more amine produced, active = hit call of the paper (significant change in both replicates, either direction)
Method in brief: as §2

[9] = test system: Klebsiella aerogenes DSM 30053; experiment: as above
Method in brief: as §2

Escherichia coli IAI1 [10] = experiment: fold change of Cadaverine concentration vs plate DMSO controls (fold change (ratio)); higher = more amine produced, active = hit call of the paper (significant change in both replicates, either direction)
Method in brief: as §2

[11] = test system: Klebsiella aerogenes DSM 30053; experiment: as above
Method in brief: as §2

[12] = test system: Ruminococcus gnavus DSM 108212; experiment: fold change of 2-Phenylethylamine concentration vs plate DMSO controls (fold change (ratio)); higher = more amine produced, active = hit call of the paper (significant change in both replicates, either direction)
Method in brief: as §2

| SMILES | growth [1] | growth (Escherichia coli IAI1 [2]) | growth [3] | growth [4] | fold change of Histamine concentration [5] | fold change of Tryptamine concentration [6] | fold change of Tryptamine concentration [7] | fold change of Putrescine concentration (Escherichia coli IAI1 [8]) | fold change of Putrescine concentration [9] | fold change of Cadaverine concentration (Escherichia coli IAI1 [10]) | fold change of Cadaverine concentration [11] | fold change of 2-Phenylethylamine concentration [12] |
| --- | --- | --- | --- | --- | --- | --- | --- | --- | --- | --- | --- | --- |
| CN1CCN(C2=Nc3ccccc3Oc3ccc(Cl)cc32)CC1 [Loxapine succinate] (20 µM) | 1.12 | 1.04 | 1.04 | 1.4 | 0.932 (inactive) | 1.04 (inactive) | 0.962 (inactive) | 0.998 (inactive) | 1 (inactive) | 1.01 (inactive) | 1.02 (inactive) | 0.973 (inactive) |
| CCCCC1C(=O)N(c2ccccc2)N(c2ccc(O)cc2)C1=O (stereo not drawn) [Oxyphenbutazone] (20 µM) | 1.01 | 1 | 1.2 | 1.09 | 0.888 (inactive) | 1.3 (inactive) | 1.14 (inactive) | 1.21 (inactive) | 0.877 (inactive) | 0.973 (inactive) | 1.14 (inactive) | 1.23 (inactive) |
| COc1ccc(CN(CCN(C)C)c2ccccn2)cc1 [Pyrilamine maleate] (20 µM) | 1.02 | 0.962 | 0.981 | 0.868 | 1.02 (inactive) | 1.02 (inactive) | 1.02 (inactive) | 0.811 (inactive) | 1.07 (inactive) | 1.57 (active) | 1.04 (inactive) | 0.963 (inactive) |
| CCN(CC)Cc1cc(Nc2ccnc3cc(Cl)ccc23)ccc1O [Amodiaquine dihydrochloride dihydrate] (20 µM) | 0.973 | 0.964 | 0.915 | 1.02 | 1.03 (inactive) | 1.01 (inactive) | 1.01 (inactive) | 0.928 (inactive) | 1.01 (inactive) | 0.967 (inactive) | 0.978 (inactive) | 1.03 (inactive) |
| O=C(O)c1cc(=O)c2ccccc2o1 [Chromocarb] (20 µM) | 0.945 | 0.984 | 0.99 | 0.957 | 1.02 (inactive) | 1.01 (inactive) | 0.989 (inactive) | 1.01 (inactive) | 0.998 (inactive) | 0.983 (inactive) | 0.979 (inactive) | 0.974 (inactive) |
| CC(C)OC(=O)C(C)(C)Oc1ccc(C(=O)c2ccc(Cl)cc2)cc1 [Fenofibrate] (20 µM) | 1.12 | 1.04 | 1.04 | 1.36 | 0.941 (inactive) | 1.03 (inactive) | 1.05 (inactive) | 1.03 (inactive) | 0.984 (inactive) | 1.03 (inactive) | 1.01 (inactive) | 1.05 (inactive) |
| Clc1ccc(COC(Cn2ccnc2)c2ccc(Cl)cc2Cl)cc1 (stereo not drawn) [Econazole nitrate] (20 µM) | 1.35 | 1.01 | 1.08 | 0.481 | 0.83 (inactive) | 0.815 (inactive) | 0.357 (active) | 1.01 (inactive) | 0.963 (inactive) | 1.02 (inactive) | 1.01 (inactive) | 0.404 (active) |
| O=C(c1cc(O)c(O)c(O)c1)c1ccc(O)c(O)c1O [Exifone] (20 µM) | 1.09 | 1 | 0.934 | 0.904 | 1.06 (inactive) | 1.09 (inactive) | 1.03 (inactive) | 1.01 (inactive) | 0.998 (inactive) | 0.991 (inactive) | 1 (inactive) | 1.07 (inactive) |
| Clc1ccccc1C(c1ccccc1)(c1ccccc1)n1ccnc1 [Clotrimazole] (20 µM) | 0.97 | 0.974 | 0.998 | 0.513 | 0.999 (inactive) | 0.977 (inactive) | 0.887 (inactive) | 0.997 (inactive) | 1.02 (inactive) | 0.955 (inactive) | 1.01 (inactive) | 0.929 (inactive) |
| CCCC(=O)N1CCCN(c2nc(N)c3cc(OC)c(OC)cc3n2)CC1 [Bunazosin hydrochloride] (20 µM) | 1.05 | 1.05 | 1 | 1.06 | 1.04 (inactive) | 1.02 (inactive) | 1 (inactive) | 0.989 (inactive) | 0.996 (inactive) | 0.996 (inactive) | 0.984 (inactive) | 1.03 (inactive) |
| CC(C)(C)NC[C@H](O)COc1nsnc1N1CCOCC1 [Timolol maleate salt] (20 µM) | 1 | 1.03 | 1.02 | 1.01 | 1.04 (inactive) | 1.03 (inactive) | 0.991 (inactive) | 1.12 (inactive) | 1.01 (inactive) | 1.02 (inactive) | 1 (inactive) | 0.997 (inactive) |
| C[C@H](CCC(=O)O)[C@H]1CC[C@H]2[C@@H]3C(=O)C[C@@H]4CC(=O)CC[C@]4(C)[C@H]3CC(=O)[C@]12C [Dehydrocholic acid] (20 µM) | 0.917 | 0.968 | 0.94 | 0.872 | 1.02 (inactive) | 0.96 (inactive) | 0.987 (inactive) | 0.975 (inactive) | 1.01 (inactive) | 0.982 (inactive) | 1.01 (inactive) | 0.859 (inactive) |
| O=c1oc2ccccc2c(O)c1Cc1c(O)c2ccccc2oc1=O [Dicumarol] (20 µM) | 0.886 | 0.961 | 1.04 | 0.883 | 1 (inactive) | 0.989 (inactive) | 0.949 (inactive) | 0.993 (inactive) | 1 (inactive) | 1.01 (inactive) | 1.01 (inactive) | 1.02 (inactive) |
| C=C1c2cccc(O)c2C(O)=C2C(=O)[C@]3(O)C(O)=C(C(N)=O)C(=O)[C@@H](N(C)C)[C@@H]3[C@@H](O)[C@H]12 [Methacycline hydrochloride] (20 µM) | 0 | 0.0377 | 0.0637 | 0.836 | 0.0707 (active) | 0.0282 (active) | 0.461 (active) | 0.177 (active) | 0.486 (active) | 0.294 (active) | 0.536 (active) | 0.58 (inactive) |
| CC(C)Nc1cccnc1N1CCN(C(=O)c2cc3cc(NS(C)(=O)=O)ccc3[nH]2)CC1 [Delavirdine] (20 µM) | 1.03 | 1.01 | 0.995 | 0.754 | 1.04 (inactive) | 0.965 (inactive) | 1.05 (inactive) | 0.984 (inactive) | 0.906 (inactive) | 1.04 (inactive) | 1.05 (inactive) | 1.04 (inactive) |
| NC(=O)C1CO1 (stereo not drawn) [Glycidamide] (20 µM) | 0.988 | 0.992 | 0.998 | 1.06 | 1.05 (inactive) | 0.935 (inactive) | 0.988 (inactive) | 0.993 (inactive) | 1.07 (inactive) | 1.02 (inactive) | 1.02 (inactive) | 0.973 (inactive) |
| c1ccc(CNc2ncnc3nc[nH]c23)cc1 [Aminopurine, 6-benzyl] (20 µM) | 1.09 | 0.978 | 0.971 | 0.966 | 1.06 (inactive) | 0.971 (inactive) | 0.932 (inactive) | 1.03 (inactive) | 1.02 (inactive) | 1.02 (inactive) | 1 (inactive) | 0.856 (inactive) |
| CCc1cc(Cl)c(OC)c(C(=O)NC[C@@H]2CCCN2CC)c1O [(S,-) Eticlopride hydrochloride] (20 µM) | 0.973 | 0.985 | 1.02 | 0.979 | 1.04 (inactive) | 0.99 (inactive) | 0.88 (inactive) | 0.975 (inactive) | 1.02 (inactive) | 1.01 (inactive) | 0.985 (inactive) | 0.939 (inactive) |
| CC(C(=O)O)c1ccc(CC2CCCC2=O)cc1 (stereo not drawn) [Loxoprofen] (20 µM) | 1.24 | 1.03 | 1.06 | 1.13 | 0.95 (inactive) | 1.05 (inactive) | 1 (inactive) | 1.02 (inactive) | 1.02 (inactive) | 0.981 (inactive) | 1.01 (inactive) | 0.997 (inactive) |
| C[N+](C)(C)C[C@H](O)CC(=O)[O-] [Levocarnitine] (20 µM) | 0.997 | 1 | 0.994 | 0.966 | 1.04 (inactive) | 0.955 (inactive) | 1.07 (inactive) | 1.02 (inactive) | 1.03 (inactive) | 0.929 (inactive) | 1.09 (inactive) | 1.22 (inactive) |
| N=C(N)N/N=C/c1c(Cl)cccc1Cl [Guanabenz acetate] (20 µM) | 0.918 | 0.923 | 0.914 | 1.48 | 1.02 (inactive) | 1.03 (inactive) | 1.02 (inactive) | 0.979 (inactive) | 0.99 (inactive) | 1.01 (inactive) | 0.973 (inactive) | 1.02 (inactive) |
| CC(N)C12CC3CC(CC(C3)C1)C2 (stereo not drawn) [Rimantadine hydrochloride] (20 µM) | 0.858 | 0.975 | 0.955 | 0.786 | 1.01 (inactive) | 0.984 (inactive) | 1 (inactive) | 0.947 (inactive) | 1.01 (inactive) | 1.01 (inactive) | 0.994 (inactive) | 0.987 (inactive) |
| Nc1ccc(S(N)(=O)=O)cc1 [Sulfanilamide] (20 µM) | 0.877 | 1.03 | 0.987 | 1.15 | 0.919 (inactive) | 1.12 (inactive) | 1.11 (inactive) | 0.908 (inactive) | 0.951 (inactive) | 0.919 (inactive) | 1.03 (inactive) | 1.15 (inactive) |
| CC(C)C(=O)c1c(C(C)C)nn2ccccc12 [Ibudilast] (20 µM) | 0.946 | 0.973 | 1.02 | 0.991 | 1.02 (inactive) | 0.996 (inactive) | 1.08 (inactive) | 1.26 (inactive) | 0.984 (inactive) | 0.987 (inactive) | 0.997 (inactive) | 1.09 (inactive) |
